# PubChem BioAssay
# Unmarked numbers belong to inactive results. No rule for the calls is given here.
# Target: Pantothenate synthetase (Mycobacterium tuberculosis (strain ATCC 25618 / H37Rv)) (UniProt P9WIL5)
# Experiment: Recombinant Mtb pantothenate synthetase (PanC) inhibitors, coupled enzyme, confirmatory (AID 375);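 also: 0% = full reaction with vehicle and 100% = no enzyme background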
# Conditions: coupled enzyme assay; at 10 µM, active compounds read high
# Pantothenate synthetase (Mycobacterium tuberculosis (strain ATCC 25618 / H37Rv)), sequence (P9WIL5 whole entry, looked up): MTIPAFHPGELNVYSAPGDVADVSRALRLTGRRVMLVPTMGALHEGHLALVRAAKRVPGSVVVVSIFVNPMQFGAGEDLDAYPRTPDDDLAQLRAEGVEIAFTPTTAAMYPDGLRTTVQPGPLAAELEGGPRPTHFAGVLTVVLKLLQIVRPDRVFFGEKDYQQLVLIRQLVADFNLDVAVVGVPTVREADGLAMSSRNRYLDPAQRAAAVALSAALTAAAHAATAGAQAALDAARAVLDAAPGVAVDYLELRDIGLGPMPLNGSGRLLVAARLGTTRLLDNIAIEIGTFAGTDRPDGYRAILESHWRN
row,SMILES,inhibition
1,CN(C)CCCN1C(=O)CSC1c1ccccc1 (centres undefined),0%
2,CCN(CC)CCNC(=O)C1CCN(S(=O)(=O)N2CCCCC2)CC1,0%
3,Cc1ccc(S(=O)(=O)NCCNC(=O)C2CCCNC2=O)cc1 (centres undefined),6%
4,C=COC(=O)CSc1snc(SCC(=O)OC)c1C#N,0%
5,CN=Cc1cc(-c2ccccc2)sc1O,0%
6,CCn1cc(C(=O)O)c(=O)c2cc(F)c(N3CCNCC3)nc21,6%
7,CCOC(=O)C(CC)Sc1ncnc2nc[nH]c12 (centres undefined),0%
8,O=S(=O)(NCc1cn2ccccc2n1)c1cc(F)ccc1F,2%
9,CC(=O)N=c1sc(S(N)(=O)=O)nn1C,0%
10,O=C(NCc1ccccc1)N1CCn2c(nc3ccccc32)C1,3%
11,Cn1cnc2cc(NC(=O)c3ccc(Cl)cc3)ccc21,0%
12,CCN(CC)c1ncc(C)c(=O)[nH]1,1%
13,CCCOc1ccc(OCCSc2ncccn2)cc1,0%
14,CCn1nc(NC(=O)c2cccnc2)c2cc3ccccc3nc21,0%
15,CN(Cc1ccccc1)S(=O)(=O)c1ccc(S(=O)(=O)N2CCN(CCC#N)CC2)cc1,0%
16,O=C(NCCCN1CCOCC1)C1CC(=O)N(CCc2ccccc2)C1 (centres undefined),4%
17,CCSc1nnc(NC(=O)c2ccccn2)s1,1%
18,O=C(CSc1nnnn1C1CCCC1)N1CCN(C(=O)c2ccco2)CC1,0%
19,CC(C)COc1ccc(-c2nnn(CC(=O)N3CCCC3)n2)cc1,0%
